Assay outcomes (PubChem BioAssay)
Only some compounds are listed: those with a hit (about 1.6% of all), similar ones and a draw of the others.
p97 ATPase inh: human p97 ATPase inhibition; inhibition, % at 8 µM; P55072; recombinant p97 ATPase, Kinase-Glo ATP luminescence, 3 h; AID 1481; 220,000 tested, 0.42% active; in the data active means inhibition above about 15%;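 further: 0% = DMSO vehicle and 100% = wells lacking enzyme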
HSV augment: HSV replication enhancement. HSV replication augmentation in cells, fold increase. maximum fold increase. 220,000 tested, 0.005% active. AID 1956; in the data active means maximum fold increase above about 1.5; tested in PC3 cells
Hsp70 activator: switches on Hsp70 transcription; 200,000 tested, 0.04% active; activation, % at 10 µM; HeLa Hsp70 promoter luciferase reporter, luminescence; scaled: vehicle 0, proteasome-inhibitor control 100%;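 active means activation above the mean across all tested compounds plus 3 SD, cutoff set per campaign, cut at about 5.5% in these data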;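 further: 100% = MG132 at 30 µM as the positive control and 0% = DMSO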
Wee1 stabilizer: human Wee1 degradation inhibition, primary screen | reporter increase, % at 5 µM | HeLa Luc-Wee1K328M stability, luciferase luminescence; 100% = proteasome inhibitor MG132 effect | P30291 | 220,000 tested, 1.2% active;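 active means activation above the mean of all tested compounds plus 3 SD, set per screening run, cut at about 8.8% in these data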;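 further: cells exposed to compound for 20 h before luminescence read; 0% = DMSO alone and 100% = MG132 at 30 µM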
DTT redox prof: compounds producing H2O2 with reducing agent – biochemical, NIH compound library profiling, artefact control for MLSCN library redox annotation, primary screen; DTT-dependent redox cycling H2O2, phenol red/HRP absorbance; 100% = 100 µM peroxide control, 0% = buffer; activation, % at 10 µM; 200,000 tested, 0.03% active; AID 878;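 active means activation of at least 50% relative to the plate's high and low controls in the primary single-dose screen; inactive means activation below 50%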;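 further: compound incubated with DTT at 0.8 mM final as the reducing agent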
Starred values were filed as active, the others as inactive; i = inactive; x = not tested or not shown.

SMILES	p97 ATPase inh	HSV augment	Hsp70 activator	Wee1 stabilizer	DTT redox prof
O=S(=O)(/C=C/c1ccccc1)Nc1ccc(N2CCOCC2)cc1	-5	i	0	10*	0
COc1ccc(CC(NC(C)=O)C(=O)NC2CCN(c3nc(C)cc(C)c3C#N)CC2)c(OC)c1 (configuration not stated)	-2	i	0	9.4*	-2
COCCCNC(=O)c1ccccc1Oc1ccccc1	4	i	0	14*	0
Cc1cc(C)cc(N(CC(=O)NC2CCCC2)C(=O)C2(C)CC(=O)N=C3C=CC=CN32)c1 (configuration not stated)	4	i	0	11*	0
Cc1ccc2nc(NC(=O)COC(=O)c3ccccn3)sc2c1	0	i	0	9.3*	0
CC(=O)c1sc2nsc(SCCN3CCOCC3)c2c1N	-1	i	x	9.0*	x
CSCCC(NC(N)=O)C(=O)NCC1CCCCC1 (configuration not stated)	1	i	0	0	-1
COc1cc(OC)cc(C(=O)NC(=S)NCc2ccco2)c1	1	i	0	-2	3
Cc1[nH][nH]c(=O)c1C(c1c(C)[nH][nH]c1=O)c1cn(C)c2ccccc12	6	i	0	-1	0
Cc1ccc(C)c(N(CC(=O)NC2CCCC2)C(=O)CCCC(=O)Nc2ccccn2)c1	1	i	0	8.9*	0
NC(=S)N(c1ccccc1)c1ccccc1	5	i	0	9.6*	0
Cc1cc(-c2ccccc2)c(C#N)c(SCC(N)=O)n1	-2	i	1	9.7*	0
O=C(Nc1ccc2nsnc2c1)N1CCCCCC1	-5	i	0	3	0
CC(C)C(O)P(=O)(OCc1ccccc1)c1ccc(N(C)C)cc1 (configuration not stated)	1	i	0	4	0
CNc1ccc(Br)cc(C(=O)/C=C/c2ccc3c(c2)OCO3)c1=O	15*	i	0	-5	-4
Cc1cc(C)cc(N(C(=O)C(F)(F)F)C(C(=O)NC2CCCCC2)c2cccs2)c1 (configuration not stated)	3	i	0	11*	2
O=C(N/N=C1\CC(c2ccccc2)Oc2ccccc21)c1ccccn1 (configuration not stated)	7	i	0	-1	-1
COc1cccc(NC(=O)CN(C)CC(=O)NC(C)c2ccccc2)c1 (configuration not stated)	-6	i	x	8.9*	x
COc1ccc(-c2csc(NC(=O)CN3C(=O)CCC3=O)n2)cc1OC	1	i	0	11*	0
CN1CCN(Cc2cccc(Oc3ccc(Cl)cc3)c2)CC1	-4	i	0	10*	0
Cn1c(=O)n(C)c2cc(S(=O)(=O)O)ccc21	4	i	0	9.0*	2
Cn1c(Cc2cccs2)nnc1SC/C=C/c1ccccc1	5	i	0	0	3
CCOC(=O)C1(Cc2ccccc2)CCN(CC2CC=CCC2)CC1 (configuration not stated)	1	i	0	-2	0
COc1ccc(N(C(=O)c2ccncc2)S(=O)(=O)c2cccs2)cc1	-6	i	x	9.1*	x
COc1nc(Cl)cn(-c2ccc(C)cc2)c1=O	-3	i	0	-1	-1
SMILES	p97 ATPase inh	HSV augment	Hsp70 activator	Wee1 stabilizer	DTT redox prof
CCN1C(=O)c2cccc3c(NC(=O)c4ccc(S(=O)(=O)N5CCOCC5)cc4)ccc1c23	5	i	0	1	-1
Cc1ccccc1OCc1nc(-c2ccccc2)no1	4	i	0	11*	1
COC(=O)c1cccc(NC(=O)CCc2cc(OC)c(OC)c(OC)c2)c1	4	i	0	2	x
Cc1ccccc1N(CC(=O)NC1CCCC1)C(=O)C1(C)CC(=O)N=C2C=CC=CN21 (configuration not stated)	6	i	0	-2	2
COc1cccc(NC(=O)C(NCC(C)(C)CN(C)C)c2ccccc2)c1 (configuration not stated)	3	x	0	2	-2
Cc1cc(C)cc(NC(=O)N2c3ccccc3NC(=O)CC2C)c1 (configuration not stated)	10	i	x	9.6*	x
CC1CCCCN1S(=O)(=O)c1ccc(NC(=O)c2cccs2)cc1 (configuration not stated)	-1	i	0	-3	0
Cc1ccc(S(=O)(=O)CCC(=O)OCc2ccc(Cl)cc2)cc1	-10	i	-1	4	0
CCS(=O)(=O)N1CCC(C(=O)NCCCOC)CC1	-3	i	0	10*	-1
CNC(=O)CCc1[nH]c2ccccc2c1Sc1ccccc1	-8	i	0	3	0
C/C(CC(=O)Nc1ccc(N(C)C)cc1)=N\NC(=O)C(=O)NCc1ccccc1	4	i	0	9.9*	0
